PrPC surface inh = cell surface PrPC inhibition, primary TR-FRET screen; inhibition, % at 13.8 µM; TR-FRET read-out; AID 720596; 370,000 compounds, 0.43% hits; in the data active = inhibition above about 24%; also: 0% = median of the test wells and 100% = reference compound wells
SARS 3CLpro inh = SARS-CoV 3CLpro protease inhibition; recombinant SARS-CoV 3CLpro, quenched FRET peptide cleavage; inhibition, % at 6 µM; 290,000 compounds, 0.14% hits; in the data active = inhibition above about 12%
FBA Mtb inh = inhibits M. tuberculosis FBA enzyme; 360,000 compounds, 2.3% hits; purified M. tuberculosis FBA, fluorescence read-out; P9WQA3; AID 588726; inhibition, % at 1 µM; in the data active = inhibition above about 27%;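 also: 0% = vehicle and 100% = reference inhibitor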
Target sequence (P9WQA3 whole entry, looked up): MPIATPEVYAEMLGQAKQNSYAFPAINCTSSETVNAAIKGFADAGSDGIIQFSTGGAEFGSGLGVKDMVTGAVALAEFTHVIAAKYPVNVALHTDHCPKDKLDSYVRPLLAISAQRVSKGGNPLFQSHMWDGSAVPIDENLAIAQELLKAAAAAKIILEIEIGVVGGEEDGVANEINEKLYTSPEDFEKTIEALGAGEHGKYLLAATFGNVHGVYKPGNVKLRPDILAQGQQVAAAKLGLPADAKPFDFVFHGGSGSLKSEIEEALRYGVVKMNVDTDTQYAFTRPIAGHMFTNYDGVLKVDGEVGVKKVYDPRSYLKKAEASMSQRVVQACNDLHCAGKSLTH
Vc quorum ag = inducers of Vibrio cholerae quorum light production without autoinducers; activation, % at 18.7 µM; AID 588436; 350,000 compounds, 0.16% hits; V. cholerae BH1578 lux reporter, luminescence, 6 h; in the data active = activation mostly above about 9.7%, no sharp cut-off
GDH-TPI inh = GDH-TPI coupled enzyme inhibition counter-screen; 360,000 compounds, 1.2% hits; inhibition, % at 4.8 µM; GDH-TPI coupled enzyme counterscreen, NADH absorbance; in the data active = inhibition above about 30%;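 also: 0% = DMSO wells and 100% = wells lacking the enzyme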
* = called active by the depositor; i = inactive; · = not tested or not shown; + = active, no number. Sampled rows, rich in hits. Any-hit rate of the full collection: about 3.9%.

SMILES | PrPC surface inh | SARS 3CLpro inh | FBA Mtb inh | Vc quorum ag | GDH-TPI inh
N#CC1=C(N)SC(N)=C(C#N)C1c1cccc(Oc2ccccc2)c1 | 18.9 | 7.5 | 4.0 | i | 21.7
Cc1ccc(CNC(=O)C2CCC(=O)N2CCc2ccccc2)cc1 (stereo not drawn) | 0.6 | 4.4 | -0.5 | -0.5 | -4.4
NC(c1csc(Nc2ccc(C(=O)NCCO)cc2)n1)C1CCCCC1 (stereo not drawn) | 0.8 | · | 2.0 | -0.5 | 17.3
CN(C)c1ccc(C(C[N+](=O)[O-])c2c(N)n(C)c(=O)n(C)c2=O)c(F)c1C#N (stereo not drawn) | -11.3 | -6.0 | 3.0 | i | 12.1
N=c1oc2ccc3ccccc3c2cc1-c1nnc2n1CCCCC2 | -13.8 | -1.1 | + | i | 17.5
Cc1ccsc1/C=N/Nc1nc2ccccc2[nH]1 | 9.2 | -0.4 | 5.2 | -0.6 | 31.9*
CCCc1cc(=O)oc2c(C)c(OCC(=O)NC3CCN(Cc4ccccc4)CC3)ccc12 | -7.5 | -5.5 | 5.4 | -0.5 | 7.6
CC1(CCC(=O)N2CCCC(Nc3ccc(F)cc3)C2)CC1 (stereo not drawn) | 6.9 | 4.4 | 3.7 | i | 4.2
CSc1ccc(/C=N/NC(=O)c2sccc2C)cc1 | 0.6 | 3.0 | -1.6 | -0.2 | 45.1*
O=C(NCc1cccnc1)/C(=C/c1ccc(-c2cccc(C(F)(F)F)c2)o1)NC(=O)c1ccccc1 | -9.4 | -1.1 | 2.0 | -1.4 | 32.5*
CCCNc1nc2nc3ccccn3c(=O)c2cc1C(=O)NCCN1CCOCC1 | -36.1 | -6.0 | 155.2* | -0.3 | 4.2
O=C(O)c1cc2c(ccc3ccccc32)oc1=O | -12.6 | -1.8 | + | -0.3 | 9.7
COc1cccc(N2CC(=O)Nc3c(oc4nc(-c5ccccc5)cc(C)c34)C2=O)c1 | -13.7 | 2.3 | 2.4 | 1.5 | 35.3*
Cc1c(NC(=O)c2ccc(=O)oc2)c(=O)n(-c2ccccc2)n1C | -12.3 | 1.2 | -0.9 | · | 32.6*
COc1ccc(/C=N\N=C2/SC(CC(=O)O)C(=O)N2c2ccc(O)cc2)cc1OC (stereo not drawn) | -5.9 | 1.6 | -0.4 | -0.2 | 43.5*
CCOC(=O)/C(=C\C=C\c1ccccc1)NC(=O)c1ccccc1 | -15.2 | -2.2 | 3.3 | -0.5 | 67.4*
COc1cc(/C=N/Nc2nc3ccccc3[nH]c2=O)ccc1O | 6.2 | 4.3 | 0.2 | -0.6 | 9.3
CCN(C(=O)COC(=O)c1ccccc1NCc1ccco1)c1c(N)n(Cc2ccccc2)c(=O)[nH]c1=O | 6.7 | · | 142.3* | -0.9 | -4.2
O=C(O)CC1(CC(=O)Nc2ccc3ccccc3n2)CCCCC1 | -1.0 | -0.8 | -0.5 | -0.7 | -2.3
Cc1ccccc1NS(=O)(=O)c1ccc2c(c1)CCC(=O)N2 | 1.6 | · | 1.4 | -1.1 | 3.1
O=C(NCc1cccnc1)/C(=C/c1ccc(-c2ccc(Cl)cc2)o1)S(=O)(=O)c1ccccc1 | 8.0 | 2.1 | 5.0 | -0.5 | 40.5*
CC1CCC(C(C)C)C(=O)/C1=C/c1ccc(N)cc1 (stereo not drawn) | -2.6 | 7.2 | -0.4 | i | 36.4*
C#CCN1CC(COc2ccccc2)OCCS1(=O)=O (stereo not drawn) | -0.6 | · | · | · | ·
CCn1c(NCc2ccco2)nc2ccccc21 | 4.9 | -2.3 | 4.0 | -0.6 | 9.9
Cc1cc(C)c2c(n1)nn1c(NCCCN(C)C)cc(C)nc21 | 8.1 | -0.3 | + | -0.3 | 5.3
SMILES | PrPC surface inh | SARS 3CLpro inh | FBA Mtb inh | Vc quorum ag | GDH-TPI inh
O=C(Nc1cccc(C(=O)O)c1)/C(=C\C=C\c1ccccc1)NC(=O)c1ccccc1 | -15.7 | 3.5 | -7.3 | -0.6 | 33.0*
CCOC(=O)/C(=N\Nc1ccccc1)P(=O)(c1ccccc1)c1ccccc1 | -0.9 | 3.1 | 1.7 | 0.2 | 51.0*
Nc1nccnc1C(=O)OCC(=O)C12CC3CC(CC(C3)C1)C2 | -1.6 | · | 127.2* | 1.2 | 8.3
Clc1ccc(Nc2ccc(-n3ccnc3)nn2)cc1Cl | 20.0 | -5.3 | 2.5 | i | 10.4
O=C(/C=C/c1ccco1)Nc1scc(-c2ccccc2)c1C(=O)O | -16.1 | -3.5 | 1.9 | -0.4 | 66.2*
COc1ccccc1NC(=O)N(Cc1cc2cc(OC)c(OC)cc2[nH]c1=O)CC1CCCO1 (stereo not drawn) | 5.2 | 1.1 | 19.4 | i | 34.3*
CCN(CC)c1ccc(C=Nc2cccc(S(=O)(=O)N3CCOCC3)c2)c(O)c1 | -7.9 | · | -1.7 | -13.4 | 61.4*
c1coc(CSc2ncnc3c2oc2ccccc23)c1 | 8.7 | 3.0 | -0.6 | i | 1.5
COc1ccc(CNC(=O)Nc2ccc3c(c2)c(=O)n(C)n3Cc2cccc(C(F)(F)F)c2)cc1 | 22.8 | · | 127.7* | i | 6.2
CC(C)(OC1OC(CO)C(O)C(O)C1O)[C@H]1Oc2ccc3ccc(=O)oc3c2[C@H]1O (stereo partly drawn) | -6.1 | -6.9 | 117.3* | 1.2 | 28.1
O=C(Nc1cccnc1)c1cc2cc(Br)ccc2o1 | 6.2 | 1.3 | -0.3 | i | 5.9
COc1ccc(-c2ccnc3nc(Sc4ncc(C(F)(F)F)cc4Cl)nn23)cc1 | 11.3 | -4.1 | + | -2.0 | 13.7
Oc1oc(-c2cccc3ccccc23)nc1C=NCc1ccccc1 | · | -7.0 | · | · | ·
O=S1(=O)CCN2C=C(Cl)C=C(Cl)C2=N1 | 6.5 | -1.0 | 140.2* | -0.2 | 8.1
Cc1noc(NS(=O)(=O)c2ccc(NC(=O)c3ccc(N(C)C)cc3)cc2)c1C | 2.7 | · | 2.7 | -0.6 | 32.2*
CCCS(=O)(=O)c1nc(S(=O)(=O)c2ccc(C)cc2)c(N2CCN(CCO)CC2)s1 | -3.8 | 1.4 | -2.0 | -0.2 | -8.2
Cc1ccc(/C=N/Nc2nc(C)cc(C)n2)cc1 | 5.9 | -0.5 | 2.0 | -0.4 | 11.5
Cc1ccc(-n2c(N)c(C(=O)Nc3ccccc3F)sc2=S)cc1C | -5.1 | -2.9 | -0.2 | -0.5 | 32.9*
Cn1c(CO)nc2cc(N)ccc21 | -5.6 | -0.8 | 2.7 | 1.6 | 11.0
CCNC(=S)N/N=C/c1cc(C)n(-c2ccc(Cl)cc2)c1C | 7.7 | 1.6 | -1.5 | -0.7 | 6.2
CCOC(=O)C1CCCN(C(=O)Cn2nc(C)n3c(cc4c(OC)cccc43)c2=O)C1 (stereo not drawn) | -2.1 | -4.8 | 193.5* | -0.2 | 8.7
Cc1nc2ccc(S(=O)(=O)NCC(=O)NCc3ccccc3Cl)cc2s1 | 0.0 | · | · | · | ·
CCN1CCN(C(=O)C2CC(=O)N(c3ccc(Cl)cc3)C2)CC1 (stereo not drawn) | 0.1 | 0.6 | -9.6 | i | -6.6
CC(=O)c1ccc(N/N=C(/C(N)=O)C2=NC(C)(C)Cc3ccccc32)cc1 | 5.3 | 0.7 | -2.7 | -0.6 | 34.6*
Cc1cc(C)nc(SCC(=O)c2ccc(O)cc2O)n1 | -2.4 | -2.3 | -1.5 | · | 50.5*
Cc1ccc(C(=O)NC(C)C2CC3CCC2C3)c(C)c1 (stereo not drawn) | 4.4 | 3.0 | -5.6 | -0.4 | 2.3
O=C(NCC12CC3CC(CC(C3)C1)C2)c1nc2ncccn2n1 | 14.2 | 0.2 | -0.1 | 5.8 | -14.7
Nc1c(C(=O)NCc2ccc3c(c2)OCO3)c2nc3ccccc3nc2n1CCCN1CCOCC1 | -4.8 | -2.8 | 9.7 | i | 2.4
CCCC(NC(=O)C(C)Sc1nnnn1C1CC1)c1ccccc1 (stereo not drawn) | 3.5 | · | 1.3 | -3.4 | 6.1

Bioassay records as filed in PubChem.
